# Screening results (PubChem BioAssay)
# Most compounds without a hit are left out; they make up all but 4.5% or so of the library.
# Jurkat NFkB inh = inhibitors of the PMA/ionomycin-induced NF-kB reporter in Jurkat cells | PMA/ionomycin-induced NF-kB luciferase reporter, luminescence | inhibition, % at 4 µM | 330,000 compounds, 0.53% hits | AID 435003; in the data active = inhibition above about 50%
# CSC inhib = cancer stem cell inhibition; cancer stem cell-like cells viability, luminescence; inhibition, % at 7.5 µM; 300,000 compounds, 1.1% hits; in the data active = inhibition above about 75%; tested in HMLE shEcad cells
# Mdm2-MdmX inh = human Mdm2/MdmX binding inhibition; O15151+Q00987; SaOS-2 split-luciferase Mdm2/MdmX complementation, luminescence; inhibition, % at 8 µM; 330,000 compounds, 3% hits; AID 485346;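 active = inhibition of at least 50% at 8 µM in the primary screen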
# Target sequence (O15151 whole entry, looked up): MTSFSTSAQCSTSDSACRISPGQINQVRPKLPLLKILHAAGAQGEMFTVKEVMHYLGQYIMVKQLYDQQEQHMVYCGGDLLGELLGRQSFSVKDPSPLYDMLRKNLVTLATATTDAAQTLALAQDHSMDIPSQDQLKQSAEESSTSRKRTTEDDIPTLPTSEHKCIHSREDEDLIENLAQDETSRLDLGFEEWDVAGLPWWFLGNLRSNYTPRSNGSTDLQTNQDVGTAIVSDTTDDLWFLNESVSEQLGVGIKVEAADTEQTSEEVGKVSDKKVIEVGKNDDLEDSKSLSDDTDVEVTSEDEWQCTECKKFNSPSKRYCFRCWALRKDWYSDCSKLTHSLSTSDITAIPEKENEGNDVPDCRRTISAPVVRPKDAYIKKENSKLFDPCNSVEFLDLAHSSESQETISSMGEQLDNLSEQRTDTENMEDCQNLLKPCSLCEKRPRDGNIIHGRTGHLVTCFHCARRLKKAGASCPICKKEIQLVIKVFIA
# Target sequence (Q00987 whole entry, looked up): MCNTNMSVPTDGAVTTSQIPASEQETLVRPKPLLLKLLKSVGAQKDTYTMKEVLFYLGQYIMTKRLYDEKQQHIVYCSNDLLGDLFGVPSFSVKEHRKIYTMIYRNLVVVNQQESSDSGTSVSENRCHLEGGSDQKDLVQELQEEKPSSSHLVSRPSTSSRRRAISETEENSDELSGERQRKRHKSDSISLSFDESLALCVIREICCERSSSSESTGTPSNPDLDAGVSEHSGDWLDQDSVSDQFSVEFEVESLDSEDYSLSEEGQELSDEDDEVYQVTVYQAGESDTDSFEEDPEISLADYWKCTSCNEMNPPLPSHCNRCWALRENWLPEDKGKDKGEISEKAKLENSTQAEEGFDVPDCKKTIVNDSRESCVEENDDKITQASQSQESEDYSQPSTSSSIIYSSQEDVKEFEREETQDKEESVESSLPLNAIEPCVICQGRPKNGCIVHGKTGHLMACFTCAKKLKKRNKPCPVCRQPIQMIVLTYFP
# Beta apoptosis = beta cell apoptosis inhibition. INS-1E cytokine-induced death, ATP luminescence, 48 h; percent of positive-control rescue, neutral wells zero. protection from apoptosis, % (concentration not given with the values). 300,000 compounds, 0.8% hits;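 active = Every replicate reaches about 75%, or at least half do and their mean reaches it too, limit read from the data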;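 also: higher means more ATP so stronger rescue from cytokine killing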
# 697 NFkB inh = lowers PMA/ionomycin-induced NF-kB signal in 697 B cells | 697 B-cell NF-kB luciferase reporter, 16 h | inhibition, % at 4 µM | 330,000 compounds, 0.33% hits | AID 435022; in the data active = inhibition above about 35%
# Gli-Sufu block = antagonists of Gli-Sufu signaling. Sufu-KO-LIGHT fibroblasts, Gli luciferase reporter luminescence. inhibition, % at 5 µM. 340,000 compounds, 0.74% hits. AID 588413;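 active = inhibition above about 55%, limit read from the data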
# Hits are given with their value; - = inactive; . = no result given.
SMILES,Jurkat NFkB inh,CSC inhib,Mdm2-MdmX inh,Beta apoptosis,697 NFkB inh,Gli-Sufu block
O=C(CC1SC(=Nc2ccccc2)N(CCc2c[nH]c3ccccc23)C1=O)Nc1ccccc1F (centres undefined),-,81,-,-,-,-
C[C@@H](CN1C2=NC[C@H](Cc3ccc(O)cc3)N2C[C@H]1Cc1ccc(O)cc1)NC(=O)CCC1CCCCC1,-,-,-,-,-,-
CCN(CC)c1nc(Nc2ccccc2)nc(Oc2ccc(=O)[nH]n2)n1,-,-,-,-,-,-
O=S(=O)(c1cccc(Br)c1)N1CCN(C(=S)NCC2CCCO2)CC1 (centres undefined),-,.,-,-,-,-
CCC(=O)N1CCc2cc(S(=O)(=O)NCCC(=O)N3CCN(c4cccc(C)c4)C(C)C3)ccc21 (centres undefined),-,-,-,-,-,-
Cc1ccc(CN(CC(O)COc2cccc3[nH]cc(C)c23)C(C)(C)C)cc1 (centres undefined),-,76,-,-,-,-
O=c1o[nH]c(-c2ccccc2)c1-c1ccccc1,-,-,-,-,-,-
COc1cc(-c2nnc(NC(=O)c3ccc(S(=O)(=O)N4CCOCC4)cc3)o2)cc(OC)c1OC,-,-,-,85.8,-,.
COC(=O)c1ccc(NC(=O)c2cc[n+]([O-])cc2)cc1,-,-,-,-,-,-
CN(C(=O)COC(=O)CCCN1C(=O)c2cccc3cccc(c23)C1=O)C1CCS(=O)(=O)C1 (centres undefined),-,-,-,-,-,-
O=c1c2c(nc3c(-c4ccc(Cl)cc4)c[nH]n13)CCCC2,-,.,-,93,-,-
O=C(NC(=S)Nc1ccc(N2CCCCC2)c(Cl)c1)c1cccs1,-,81,-,-,-,-
CC(NC(=O)COC(=O)c1nc(Cl)ccc1Cl)c1ccccc1 (centres undefined),-,-,-,-,-,-
C/C(=N/NC(=O)c1cccs1)c1c(C)[nH]n(-c2nc3ccccc3s2)c1=O,-,-,-,79,-,-
COc1cc(/C=N\NC(=O)CNC(=O)C2COc3ccccc3O2)ccc1O (centres undefined),-,-,-,-,-,-
COC(=O)[C@]1(C)N[C@H](CN(C)C(=O)Nc2ccc(C)cc2)[C@@H]2C(=O)N(C)C(=O)[C@@H]21,-,-,-,-,-,-
Nc1ccc(-c2cc(-c3cccc(N)c3)nc(-c3ccccc3)n2)cc1,-,84,-,-,-,-
Cc1cc(/C=C2/SC(=S)N(c3cccc(Cl)c3)C2=O)c(C)n1-c1cccnc1,-,.,-,125,-,-
O=S(=O)(c1ccc(NC(=S)NCc2cccnc2)cc1)N1CCCCC1,-,139,-,126,-,-
Cc1ccc(C2C(C=Nc3c(C)n(C)n(-c4ccccc4)c3=O)=C(c3ccccc3)Oc3ccccc32)cc1 (centres undefined),-,.,-,80,-,-
CCCCc1ccc(NC(=O)C(=O)NCCN2CCN(C(=O)c3ccc([N+](=O)[O-])cc3)CC2)cc1,-,-,-,-,-,-
CC1CCCCN1Cc1nc2c(c(=O)n(C)c(=O)n2C)n1Cc1c(F)cccc1Cl (centres undefined),-,77,-,-,-,-
CN=c1scc(-c2ccc(F)cc2)n1/N=C/c1ccc(O)c(O)c1,-,.,-,.,-,58.2
Cc1ccccc1NC(=O)c1nc(S(C)(=O)=O)ncc1Cl,-,-,-,-,-,-
Fc1ccc(NC(=S)Nc2cc(-c3ccccc3)[nH]n2)cc1Cl,-,88,-,-,-,-
SMILES,Jurkat NFkB inh,CSC inhib,Mdm2-MdmX inh,Beta apoptosis,697 NFkB inh,Gli-Sufu block
O=C(/C=C/c1ccccc1F)c1cccc([N+](=O)[O-])c1,-,-,-,-,-,-
CC(C)(C)c1ccc(C(=O)Nc2ccc(C(=O)NCc3cccnc3)cc2)cc1,-,-,-,113,-,-
NC1=NC(c2ccccc2C(F)(F)F)N(c2ccc(F)c(Cl)c2)C(N)=N1 (centres undefined),-,-,-,-,-,-
CC(C)OCCCNC(=S)N1CCC(C(=O)c2ccc(Cl)cc2)CC1,-,-,-,102,-,-
O=C1c2c(Br)c(Br)c(Br)c(Br)c2C(=O)N1c1ccccn1,-,84,-,-,-,-
CCOC(=O)/C(=N/Nc1ccccc1)c1csc(Nc2ccccc2)n1,-,107,-,-,-,-
CCCCc1ccc(/C(C)=N/Nc2cc(N3CCOCC3)nc(C)n2)cc1,-,80,-,-,-,-
Cc1cccc(C)c1NC(=O)CNC(=O)c1ccccc1OCc1ccccc1,-,-,-,-,-,-
COc1ccccc1-c1cn[nH]c1-c1ccc(OCc2ccccc2F)cc1O,-,93,-,-,-,-
COc1ccc(-c2csc3ncnc(Cl)c23)cc1,-,-,-,-,-,-
CC(C)(c1cc(Br)c(O)c(Br)c1)c1cc(Br)c(O)c(Br)c1,-,103,-,-,-,-
O=C(C[C@@H]1C/C=C/CCCC(=O)O[C@H](c2ccccc2)CNC1=O)N[C@H](CO)Cc1ccccc1,-,-,-,-,-,-
CC1(C)Cc2ccccc2C(/C(=N\Nc2cccc(Cl)c2)C(N)=O)=N1,-,-,-,-,-,-
CC(C)Cc1nnc(NC(=O)CCC(=O)N2CCCCC2)s1,-,-,-,-,-,-
C=CCOc1cccc(C(=O)N2CCCC(Nc3ccc4c(c3)OCCO4)C2)c1 (centres undefined),-,-,-,-,-,-
Cc1ccc(NNC(=O)C(=O)N2CCCCC2)cc1,-,112,-,.,-,-
COc1cc(OC)c(C=O)c(OC(=O)N2CCOCC2)c1,-,128,-,-,-,-
CCOC(=O)c1c(NC(=O)N/N=C/c2ccccc2OCC)sc(C(C)=O)c1C,.,.,.,.,.,-
COc1cc(CC(=O)OCC(=O)NC2CCCC2)cc(OC)c1OC,-,.,-,.,-,-
N#Cc1nc(-c2ccc(OCc3ccccc3)cc2)oc1NCCCn1ccnc1,-,88,-,-,-,-
CCCOc1ccc(C(=O)N2CCN(c3ccc(N)cc3Cl)CC2)cc1,-,76,-,-,-,-
Cc1nc(C(=O)NCCC(C)C)sc1C1(C)CC(c2cccc([N+](=O)[O-])c2)=NO1 (centres undefined),-,.,-,.,-,-
COCCNC(=S)N(CCc1c(C)[nH]c2ccc(Cl)cc12)Cc1cccs1,-,79,-,-,-,-
O=C1c2ccccc2[C@@H]2C[C@@H](O)[C@H](Nc3cccc4ccccc34)CCN12,.,.,-,.,-,-
COc1ccc(CN(CC(=O)NCc2ccc(F)cc2)C(=O)CCC(=O)Nc2ccccn2)cc1,-,-,-,-,-,-
Cc1ccc(S(=O)(=O)NCC(=O)N2CCN(c3ccc(F)cc3)CC2)cc1,-,-,-,-,-,-
COc1ccc(C(O)P(=O)(OC(C)C)OC(C)C)c(OC)c1 (centres undefined),-,-,-,.,-,-
CC(=O)c1ccc(N=Nc2ccc(N)cc2)cc1,-,-,-,-,-,-
CC(C)(C)c1ccc(-c2nc(C#N)c(NCCCn3ccnc3)o2)cc1,-,88,-,-,-,-
